# Source: PubChem
# The list is not random: actives were taken first. Their share in the collection is about 9.2%.
# ELG1 DNA repair: qHTS screen for small molecules that inhibit ELG1-dependent DNA repair in human embryonic kidney (HEK293T) cells expressing luciferase-tagged ELG1; HEK293T ELG1-luciferase reporter, luminescence, 16 h; DNA damage induced by 5-fluorouridine; Potency, µM (series often up to 46.1 µM), for the others: at the highest dose activity change, negative = inhibition, usual class: inhibitors; hit rate 2.3% among 330,000; AID 504467, 2011; also: % is scaled to controls: 0 for no effect and ±100 for the full control effect; nearly all actives have a fitted effect of over 55% in size
#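 Reporter activity after DNA damage by 5-fluorouridine is monitored. Compound-treated cells incubate 16 hr at 37 °C, then ONE-Glo is added for 30 min before luminescence reading.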
# NPC1 promoter act: qHTS Assay for NPC1 Promoter Activators | AID 485313, 2010 | hit rate 2.4% among 320,000 | Potency, µM (highest dose often 9.22 µM), inactives show at the top dose activation, usual class: activators | Huh7 NPC1 promoter luciferase reporter, 24 h; also: % of control where 0% means no effect; nearly all actives have a fitted effect of over 60% in size
#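 Luciferase expression driven by the NPC1 promoter was measured in stably transfected Huh7 cells after a 24 h compound incubation, using a luciferase reagent and a luminescence read.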
# FLuc counter: qHTS profiling assay for firefly luciferase inhibitor/activator using purifed enzyme and Km concentrations of substrates (counterscreen for miR-21 project); Luciferin 4-monooxygenase (Photinus pyralis), P08659; AID 588342, 2011; Potency, µM (titrated, usually from 57.5 µM), inactives show at the top dose activity change, negative = inhibition, usual class: inhibitors; hit rate 6.9% among 360,000; purified FLuc, Km substrates, luminescence inhibition;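 also: plate controls were vehicle for no effect and reference inhibitor for full effect; nearly all actives have a fitted effect of over 55% in size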
# Target sequence (P08659 whole entry, looked up): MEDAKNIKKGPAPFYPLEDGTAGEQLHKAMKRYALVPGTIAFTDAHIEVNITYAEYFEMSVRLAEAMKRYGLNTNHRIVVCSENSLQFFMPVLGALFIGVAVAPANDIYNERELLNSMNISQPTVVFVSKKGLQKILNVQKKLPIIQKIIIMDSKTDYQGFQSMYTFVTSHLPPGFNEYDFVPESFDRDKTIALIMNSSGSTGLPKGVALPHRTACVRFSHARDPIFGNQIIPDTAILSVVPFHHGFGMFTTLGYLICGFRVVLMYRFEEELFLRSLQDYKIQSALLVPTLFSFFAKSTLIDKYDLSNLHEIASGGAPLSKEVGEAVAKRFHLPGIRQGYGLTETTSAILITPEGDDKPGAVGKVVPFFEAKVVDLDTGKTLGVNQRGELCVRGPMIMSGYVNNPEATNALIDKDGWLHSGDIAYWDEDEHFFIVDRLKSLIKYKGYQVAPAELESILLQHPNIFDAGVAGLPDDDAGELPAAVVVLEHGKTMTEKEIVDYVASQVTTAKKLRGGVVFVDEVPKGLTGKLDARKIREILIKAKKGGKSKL
#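 Biochemical qHTS of compounds, final roughly 60 µM downward over six points, against 10 nM purified firefly luciferase using Km concentrations of substrates (10 uM D-luciferin, 10 uM ATP) in Tris acetate pH 7.5 buffer; luminescence output.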
# SMN2 splice up: qHTS Assay for Enhancers of SMN2 Splice Variant Expression; HEK293 SMN2-luciferase splicing reporter, luminescence, 30-36 h; Potency, µM (titrated, usually from 46.1 µM), for the others: at the top dose activity change, positive = activation, actives largely listed as activators; hit rate 2.8% among 210,000; AID 1458, 2008; also: % of control where 0% means no effect; nearly all actives have a fitted effect of over 55% in size
#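 HEK293 cells carry an SMN2 minigene-luciferase reporter in which exon 7 inclusion puts luciferase in frame. Cells were seeded at 2000 cells/well, attached for 10-12 hours, then exposed to compounds for 30-36 hours at 37C before ONE-Glo luminescence.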
# ELG1 genotox: qHTS screen for small molecules that induce genotoxicity in human embryonic kidney (HEK293T) cells expressing luciferase-tagged ELG1; HEK293T ELG1-luciferase reporter, luminescence, 16 h; Potency, µM (highest dose often 46 µM), inactives show at the top dose activity change, positive = activation, usual class: activators; hit rate 1.3% among 330,000; also: % of control where 0% means no effect; nearly all actives have a fitted effect of over 60% in size
#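 Screening used a luciferase reporter fused to human ELG1 in HEK293T cells. Luminescence was read on a CCD plate imager after 16 hr exposure and 30 min ONE-Glo incubation.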
# Rab9 prom act: qHTS Assay for Rab9 Promoter Activators. Potency, µM (titrated, usually from 9.22 µM), for inactives: at the top dose activation, negative = inhibition, hits mostly activators. AID 485297, 2010. Huh7 Rab9 promoter-luciferase reporter, luminescence, 24 h. hit rate 2.8% among 320,000; also: % of control where 0% means no effect; nearly all actives have a fitted effect of over 60% in size
#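 Measured in stably transfected Huh7 cells bearing a Rab9 promoter–luciferase construct: 24 h compound treatment at 37 °C, followed by luminescence detection.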
# Numbers without * were called inactive; ? = inconclusive; . = no result shown. Calls follow the shape of the dose curve; as a rule, active = well fitted curve in the direction sought with a large enough effect; inconclusive = small, poorly fitted or top-dose-only effect, or another doubt; inactive = no such curve, though single readings can be large; an effect the other way counts as inactive or inconclusive. Potency is read from the fitted curve at half-maximal effect.
SMILES,ELG1 DNA repair,NPC1 promoter act,FLuc counter,SMN2 splice up,ELG1 genotox,Rab9 prom act
NNC(=O)c1csc(-c2cccc(C(F)(F)F)c2)n1,5%,-1%,-1%,22%,1%,-3%
CCOC(=O)c1[nH]c(C)c(C(=O)OC)c1C,?,10%,?,.,15%,-1%
COc1cc(-c2noc(CCCC(=O)NCc3ccccc3)n2)cc(OC)c1OC,18µM*,-3%,1%,-2%,1%,-4%
Cc1[nH]c2ccccc2c1C(=O)C(=O)NC1CC1,?,?,9.5µM*,.,?,1.3µM*
CC(=O)c1sc(NC(=O)c2cccs2)nc1C,?,29%,9.5µM*,.,14%,?
Cc1cc(C(=O)Nc2ccccc2C(=O)O)oc1C,?,12%,19µM*,.,9%,8%
O=C(Nc1ccc(S(=O)(=O)N2CCCCCC2)cc1)c1cc(=O)c2ccccc2o1,.,.,3%,14%,.,.
CC(C)OCCOc1ccc2oc(-c3ccco3)cc(=O)c2c1,?,?,24µM*,.,8%,?
N/C(=N\OC(=O)c1ccc(Cl)c([N+](=O)[O-])c1)c1ccccn1,?,-1%,?,.,14%,1%
CC1CCc2c(sc(NC(=O)c3ccco3)c2C(=O)O)C1 (centres undefined),?,?,7.6µM*,.,10%,-49%
CN(C)c1ccc(NC(=O)Cn2nnc3sc4c(c3c2=O)CCC(C(C)(C)C)C4)cc1 (centres undefined),.,.,-19%,?,.,.
COc1ccccc1N(CC(=O)NCCSCc1cccc(C)c1)S(=O)(=O)c1ccccc1,?,0%,3%,.,-25%,-11%
CNC(=O)c1ccc(Nc2nnc(-c3ccc(C)c(S(=O)(=O)NC(C)(C)C)c3)c3ccccc23)cc1,.,.,-5%,5%,.,.
COc1cc(O)c2c(=O)c3c(OC)c(O)ccc3oc2c1,?,2%,19µM*,.,?,8%
CCOC(=O)Cc1csc(NC(=S)NC(=O)c2ccccc2)n1,10%,1%,?,-14%,-3%,-10%
CC(C)CN(C(=O)c1ccc(=O)n(C)n1)c1nc2ccccc2s1,?,22%,-17%,20µM*,4%,26%
COC(=O)N/N=C\c1ccc(OC/C=C/c2ccccc2)c(OC)c1,-1%,-1%,-2%,.,2%,1%
O=C1C(=Cc2cccs2)C(=O)c2ccccc21,4%,-1%,4.8µM*,5%,10%,10%
CCOC(=O)c1[nH]c(C)c(C(=O)Nc2ccc(C)c(C)c2)c1C,0%,?,-9%,18%,11%,1.4µM*
Cc1cccc(CNC(=O)C2CCN(S(=O)(=O)c3cccc4nonc34)CC2)c1,.,.,-2%,.,.,.
COc1ccc(OCCCC(=O)Nc2ccc3c(c2)OCO3)cc1,-5%,7%,4%,-4%,3%,20%
CC(=O)c1ccc(NC(=O)c2cc3c(=O)oc4ccc(C)cc4c3s2)cc1,.,.,-5%,-8%,.,.
CC(=O)OCC(=O)Nc1ccc(SC(F)F)cc1,0%,-2%,?,21%,0%,5%
COc1cc(N)c(Cl)cc1C(=O)OCC(=O)Nc1cccnc1Cl,-3%,-3%,3%,.,11%,-6%
Cc1ccc(N2C(=O)CC(SCC(=O)Nc3ccc(S(N)(=O)=O)cc3)C2=O)cc1 (centres undefined),?,?,27µM*,.,?,?
SMILES,ELG1 DNA repair,NPC1 promoter act,FLuc counter,SMN2 splice up,ELG1 genotox,Rab9 prom act
COC(=O)c1nnc(N[C@@H](Cc2c[nH]c3ccccc23)C(=O)OC)nc1C(=O)OC,.,.,.,14%,.,.
COc1c(C(=O)Nc2nnc(C3CC3)s2)csc1Cl,?,4.5µM*,?,.,?,4µM*
Cc1nc(-c2cccc(NC(=O)c3ccc(-n4nccc4C)cc3)c2)cs1,?,12%,4.8µM*,.,-8%,10%
COc1cc(NC(=O)c2cc3nc(C)cc(C)n3n2)c(OC)cc1Cl,?,2.5µM*,3µM*,11µM*,?,1.3µM*
Cc1cnc(NC(=O)C2COc3ccccc3O2)s1 (centres undefined),?,0.1µM*,0.67µM*,10µM*,?,0.32µM*
COC(=O)c1cccn(CC(=O)c2ccc(Cl)cc2Cl)c1=O,10%,0%,15µM*,7%,5%,-6%
Cc1ccc(C2CC(C(F)(F)F)n3ncc(C(N)=O)c3N2)cc1 (centres undefined),-15%,7%,-10%,-10%,-1%,6%
O=[N+]([O-])c1cccc(-c2ccc(SCc3ccccn3)nn2)c1,?,?,27µM*,?,?,4µM*
CC(C)c1ccc(NC(=O)N2CCCC2C(=O)Nc2ccc(-n3cnnn3)cc2)cc1 (centres undefined),-16%,9%,2%,8%,-1%,-1%
CCOc1cc(N2CCOCC2)c(OCC)cc1NC(=O)c1oc2ccccc2c1C,-1%,-13%,-1%,-1%,-8%,2%
CCOC(=O)N1CCN(c2ccc(C(=O)c3ccccc3)cc2F)CC1,-12%,?,21µM*,-25%,7%,27%
CCOc1ccc(-c2cc(C(=O)NCCCOC)c3c(-c4ccc(CC)cc4)[nH]nc3n2)cc1,.,.,1%,.,.,.
COCCCn1c(=NC(=O)c2ccncc2)c(C#N)cc2c(=O)n3cccc(C)c3nc21,-12%,-4%,-1%,?,-6%,-5%
Cc1[nH]c2ccccc2c1C(=O)C(=O)N1CCOCC1,-6%,-7%,4%,.,8%,3%
Cc1c(CCC(=O)N[C@@H](CCCNC(N)=O)C(=O)O)c(=O)oc2cc3oc4c(c3cc12)CCCC4,?,3%,15µM*,.,7%,9%
Cc1nc(NC2CCCCC2)c2nc(-c3ccccc3)n(CCN3CCCCC3)c2n1,.,.,.,-29%,.,.
CCN(c1cccc(C)c1)S(=O)(=O)c1nnc(NC(=O)c2ccco2)s1,-1%,1%,2%,.,-3%,3%
